NOD2-RIPK2 inh: NOD2-RIPK2 protein interaction inhibition. inhibition, % at 4.98 µM. AID 624267. CHO BLA complementation NOD2-RIPK2, CCF4 ratio. 0.38% of 360,000 active; in the data active means inhibition above about 21%;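 further: 0% = vehicle only and 100% = reference blocker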
Target sequence (O43353 whole entry, looked up): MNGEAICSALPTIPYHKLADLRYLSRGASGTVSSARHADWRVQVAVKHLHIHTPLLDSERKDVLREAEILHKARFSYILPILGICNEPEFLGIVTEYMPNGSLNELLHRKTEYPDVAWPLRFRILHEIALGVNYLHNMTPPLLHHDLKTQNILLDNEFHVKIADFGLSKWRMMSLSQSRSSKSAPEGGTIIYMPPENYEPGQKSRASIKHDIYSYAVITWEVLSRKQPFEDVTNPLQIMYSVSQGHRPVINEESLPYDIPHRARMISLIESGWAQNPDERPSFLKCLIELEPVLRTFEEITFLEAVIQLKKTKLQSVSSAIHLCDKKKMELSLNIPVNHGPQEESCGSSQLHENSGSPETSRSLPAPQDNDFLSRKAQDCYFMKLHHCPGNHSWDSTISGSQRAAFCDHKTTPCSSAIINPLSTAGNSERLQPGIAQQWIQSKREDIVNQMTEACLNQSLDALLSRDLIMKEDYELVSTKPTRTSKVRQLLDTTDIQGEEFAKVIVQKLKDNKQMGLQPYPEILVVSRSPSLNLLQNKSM
TLR9-MyD88 inh: inhibitors of human TLR9-MyD88 binding; Q9NR96+Q99836; CHO BLA complementation TLR9-MyD88, CCF4 FRET ratio; inhibition, % at 4.98 µM; 0.21% of 340,000 active; AID 504734;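 active means inhibition above the mean over all tested compounds plus 3 SD, cut at about 21% in these data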;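 further: 0% = DMSO only wells and 100% = clavulanate BLA inhibitor control wells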
TLR4 MyD88 comp: TLR4-MyD88 interaction inhibition in cells; 0.18% of 200,000 active; O00206+Q99836; AID 861; inhibition, % at 8.4 µM; HeLa CL3-4 TLR4/MyD88 BLA complementation, FRET ratio; in the data active means inhibition above about 25%;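 further: 0% = vehicle and 100% = reference inhibitor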
IDE cell inh: inhibits human insulin-degrading enzyme in HEK cells. FAbetaB cleavage, fluorescence polarization. P14735. 0.41% of 320,000 active. inhibition, % at 5.59 µM;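 active means percent inhibition above the average of all tested compounds plus 3 SD, set per screening campaign, cut at about 16% in these data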;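 further: IDE supplied by intact live HEK cells; FP after avidin binding of uncleaved biotin substrate so inhibition keeps polarization high; 0% = DMSO wells and 100% = 60 µM reference IDE inhibitor Ii1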
IDE cell activ: IDE (human) activation, cell-based | HEK cells, FAbeta-B cleavage, fluorescence polarization; 0% vehicle, 100% cell-free pure enzyme wells | activation, % at 5.96 µM | P14735 | AID 493087 | 0.073% of 340,000 active;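 active means activation above the mean of all tested compounds plus 3 SD, set per screening campaign, cut at about 17% in these data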
TLR4 MyD88 cnf: confirmation of human TLR4-MyD88 binding inhibitors | 50% of 350 active | HeLa CL3-4 BLA complementation, CCF4 FRET ratio | inhibition, % at 8.4 µM | shares compounds with TLR4 MyD88 comp | AID 941;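 active means mean inhibition across three repeat runs above about 25% carried over from the earlier screen, limit read from the data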;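 further: plate controls were DMSO only for no effect and clavulanic acid blocking BLA at full dose for full effect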
BLA inh HeLa: beta-lactamase inhibition flagged in TLR4-MyD88 counter-screen; shares compounds with TLR4 MyD88 comp; HeLa BLA reporter, CCF4 FRET ratio; inhibition, % at 8.4 µM; 63% of 350 active; AID 1237;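 active means mean inhibition over three repeats above about 26% taken from the earlier screen, limit read from the data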;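 further: HeLa cells stably expressing beta-lactamase reporter as counterscreen for TLR4-MyD88 inhibitors; 0% = DMSO and 100% = clavulanic acid full inhibition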
* = called active by the depositor; · = not tested or not shown. Only some compounds are listed: those with a hit (about 0.87% of all), similar ones and a draw of the others.

SMILES	NOD2-RIPK2 inh	TLR9-MyD88 inh	TLR4 MyD88 comp	IDE cell inh	IDE cell activ	TLR4 MyD88 cnf	BLA inh HeLa
COc1ccccc1N1CCN(C(=O)COc2cc(C)cc(C)c2)CC1	2	-6	26*	-3	1	-5	-2
C#CCOCCOCCOCCNc1nc(N2CCN(C(=O)CCCCCCCCCCNC(=O)[C@H](CCCCN)n3cc(C[C@@H](C)CC)nn3)CC2)nc(N2CCN(C(=O)CCCCCCCCCCNC(=O)[C@@H]([C@H](C)O)n3cc(C)nn3)CC2)n1	35*	15	·	-6	34*	·	·
CCCn1c(=O)[nH]c(=O)c2c1nc(-c1ccccc1OC(F)F)n2CCOC	-9	-1	26*	6	3	2	-3
CCOC(=O)c1c(C)nc2c(C#N)cnn2c1C	-4	-8	25*	0	3	-4	14
CC(=O)/C(=N\Nc1ccccc1)Sc1cccc2cccnc12	8	2	-12	7	3	·	·
O=C(Nc1cccc(Oc2ccccc2)c1)C1Cc2c(-c3cccc(F)c3)ccnc2O1 (configuration not stated)	-2	·	·	·	·	·	·
O=[N+]([O-])c1ccc(N/N=C/c2c[nH]c3ccccc23)c(S(=O)(=O)Nc2ccc(Cl)cc2)c1	-4	3	57*	1	1	43*	65*
COc1ccc(C)cc1S(=O)(=O)N1CCN(S(=O)(=O)c2cc(C)ccc2OC)C(C)C1 (configuration not stated)	0	1	27*	3	7	-2	10
O=C(O)c1cccc(Cn2c(Cl)c(/C=N/NC(=O)c3ccc(O)cc3)sc2=O)c1	-3	7	·	-2	5	·	·
CCOc1ccc(C(C)(C)C)cc1S(=O)(=O)N1CCOCC1	-8	-2	27*	0	5	0	-2
CC(C)(C)Cc1nnc(NS(=O)(=O)c2ccc([N+](=O)[O-])cc2)s1	3	6	·	4	2	·	·
O=C(c1ccc(Br)cc1)c1cc(-c2ccccn2)c(N2CCOCC2)s1	3	12	12	-3	2	·	·
OC(c1ccccc1)c1ncc(-c2ccccc2Cl)[nH]1 (configuration not stated)	-3	·	·	·	·	·	·
N=c1ncn(C2OC(CO)C(O)C2O)c2nc(Br)[nH]c12 (configuration not stated)	2	3	·	·	·	·	·
COc1ccc(-c2ccc3c(N)c(C(=O)c4ccc(OC)c(OC)c4)sc3n2)cc1	18	9	27*	8	7	23	45*
CCCCNC(=O)CSc1nc2ccsc2c(=O)n1C1CCN(C(=O)OCC)CC1	-4	-4	48*	1	-2	-4	-7
O=C(NC1CCCC1)C(c1ccco1)N1CCN(c2c(Cl)cncc2Cl)CC1 (configuration not stated)	-5	·	·	·	·	·	·
COc1ccccc1NC(=O)C(C)OC(=O)CCNS(=O)(=O)c1ccc(C)c(C)c1 (configuration not stated)	-7	-3	·	2	1	·	·
C=C(CN(C)C)C(=O)c1cc(C)ccc1C	45*	0	·	·	-2	·	·
Cc1cccc(C)c1NC(=O)C(C1CC1)n1c(=O)c(-c2ccccc2)nc2ccccc21 (configuration not stated)	8	·	·	·	·	·	·
Nc1ccccc1SCC(=O)Nc1cccc2ccccc12	-12	-11	·	2	6	·	·
CCN1C(=O)N/C(=C/c2ccc(C)o2)C1=O	3	6	9	-1	-2	·	·
Cc1c(CN2CCC(CO)(CCOc3ccccc3)CC2)[nH]c2c(Cl)cccc12	0	-2	14	-4	28*	·	·
CC1CC(=O)c2c(cc3c(-c4c(O)cc(O)c5c(O)c6c(cc45)OC(C)CC6=O)c(O)cc(O)c3c2O)O1 (configuration not stated)	23*	18	42*	-15	25*	44*	65*
Cc1ccc(/C=N/NC(=O)Cn2nc(C)c([N+](=O)[O-])c2C)o1	-5	-2	·	1	2	·	·
SMILES	NOD2-RIPK2 inh	TLR9-MyD88 inh	TLR4 MyD88 comp	IDE cell inh	IDE cell activ	TLR4 MyD88 cnf	BLA inh HeLa
CCCCNC(=O)N1CCN(C/C=C/c2ccccc2)CC1	-1	-8	25*	-1	2	-4	-1
Fc1cccc(-c2nnn3c2nc(Cl)c2ccccc23)c1	-11	2	35*	·	0	58*	41*
O=C(OCn1ncc(Cl)c(Cl)c1=O)c1ccc(F)cc1	·	·	27*	0	·	29*	6
COc1ccc2nc(C)cc(Nc3ccc(C)cc3)c2c1	-1	-11	·	·	2	·	·
O=C(Nc1ccccc1)C1Cc2c(-c3ccc(Cl)cc3)ccnc2O1 (configuration not stated)	-1	·	·	·	·	·	·
COc1cc(/C=C2/C(=O)CNC2=O)ccc1O	-3	1	3	-1	3	·	·
S=C(NCCCN1CCOCC1)N1CCN(c2nc(-c3ccc(Cl)cc3)cs2)CC1	10	-6	-5	23*	-14	·	·
Cc1cccc(-n2c(N)c(-c3nc4ccccc4n3C)c3nc4ccccc4nc32)c1	14	18	21	0	4	·	·
c1ccc(-c2cn3nc(-c4ccccc4)c(-c4ccccc4)nc3n2)cc1	3	1	52*	-4	3	43*	73*
CCCCCCN1C[C@H](n2cc(COC(=O)c3ccccc3)nn2)[C@@H](O)C[C@@H]1c1ccc(C)cc1	-10	-7	·	·	·	·	·
COc1ccc(C(=O)COC(=O)CCNS(=O)(=O)c2ccccc2)c(OC)c1	-9	5	·	-1	3	·	·
CC(=O)Oc1ccc2c(c1)Oc1cc(OC(C)=O)ccc1C21OC(=O)c2ccccc21	76*	71*	63*	-18	42*	70*	93*
CC(C)(C)NC(=O)C(C1CC1)n1c(=O)c(-c2ccco2)nc2ccccc21 (configuration not stated)	-11	·	·	·	·	·	·
O=c1c(Cl)c(Cl)cnn1Cc1ccc(F)cc1	17	11	27*	-4	4	16	7
CCCNC(=O)c1ccc2snnc2c1	1	0	4	4	-2	·	·
COc1ccc(-c2n(CC(=O)OC3CC(C)CCC3C(C)C)c3ccccc3[n+]2C)cc1 (configuration not stated)	-2	-6	20	·	4	·	·

Compound activity deposited in PubChem BioAssay by The Scripps Research Institute Molecular Screening Center.
